Measurements: PubChem BioAssay (NCI)
Compounds without any hit were thinned out: in the full panel of roughly 83,000, 20% have a hit.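 In brief: 96-well plates, 48 h treatment, single concentration, percent growth endpoint.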 Unmarked numbers belong to inactive results. Activity calls are given as the source filed them.

These compounds were tested on SNB-75 CNS (assay: NCI-60 one-dose screen, 48 h (100 = growth as untreated, 0 = no growth, -100 = all killed)). Conditions: 10 µM unless noted.
Description: Growth inhibition of the SNB-75 human tumor cell line is measured as a screen for anti-cancer activity. Cells are grown in 96 well plates and exposed to the test compound for 48 hours. Compounds are tested at a single concentration, which is 10^-5 M for most compounds. The reported endpoint is percent growth (GI% or GIPRCNT), where numbers from 0 - 100% represent growth inhibition, and numbers from -100% - 0 represent cell death. For example, a value of 40 represents 60% growth inhibition. A value of 0 means no net growth occurred over the course of the experiment. A value of -40 indicates 40% of cells at the beginning of the experiment died by the end of the experiment. A value of -100 means all cells are dead at the end of the experiment.
NCI-60 Human Tumor Cell Lines Screen was performed using the standard one-dose NCI protocol, which is described in more detail at https://dtp.cancer.gov/discovery_development/nci-60/default.htm.
Compounds with GIPRCNT values below 10 were considered active. Activity score was based on GIPRCNT using the following formula: […]
Score is 0 for GIPRCNT values of 100 or above, 50 for GIPRCNT values of 0, and 100 for GIPRCNT values of -100.

Row | Compound | growth
1 | O=C(Cn1c2ccccc2c2ccncc21)N/N=C\c1ccc2ccccc2c1 | 3.82% (active)
2 | COc1ccc(/C=C2/C(=O)Nc3cc(Cl)c(-c4csc(N)n4)cc32)cc1 | 37.5%
3 | O=c1c2ccccc2sc2c(NCCCNCCO)nc3ccccc3c12 | 35.3%
4 | Cc1cc(C)c(O)c(C(=O)CC(Br)C(=O)O)c1 (stereo not given) | 102%
5 | CCn1cc(C(=O)O)c(=O)c2cc(F)c(N3CCN(CC(=O)Nc4ccc(C(C)=O)cc4)CC3)cc21 | 87.3%
6 | NC(=NCCCOc1ccc(F)cc1)Nc1ccc(Cl)c(Cl)c1 | 57.8%
7 | CCNC(=O)Oc1ccc(/C(=C(/CC)Cc2ccccc2)c2ccc(OCCN3CCOCC3)cc2)cc1 | 70.2%
8 | COc1ccc(-c2ccc(NC(=O)Nc3ccc(Cl)c(C(F)(F)F)c3)c(C)n2)cc1 | 73.4%
9 | Cc1ccc2c(c1)Nc1ccc(C)cc1C2(C)C | 83.9%
10 | Cc1cc(O[C@@H]2O[C@@H](C)[C@H](O)[C@@H](O)[C@H]2O)c2c3c(c(O[C@@H]4O[C@@H](C)[C@H](O)[C@@H](O)[C@H]4O)cc2c1)C(=O)c1c(O)cccc1C3=O | 52.2%
11 | Cc1ccc2nc(-c3ccc(-n4on4-c4ccc(/C=C/c5ccc(-n6on6-c6ccc(-c7nc8ccc(C)cc8s7)cc6)cc5S(=O)(=O)O)c(S(=O)(=O)O)c4)cc3)sc2c1 | 107%
12 | CO[C@H]1/C=C/C=C/C=C/C[C@H](OC(=O)[C@@H](C)NC(=O)C2CCCCC2)[C@H](C)[C@@H](O)/C(C)=C\CCC2=CC(=O)C=C(NC(=O)C1)C2=O | -20.2% (active)
13 | COc1cccc(-c2nc3sccn3c2-c2ccnc(NCCNC(=O)c3ccccc3)n2)c1 | 92.6%
14 | C[C@H]1C=C(C[C@@H](O)CCCCCCCCCC[C@@H](O)[C@H]2CCC(=O)O2)C(=O)O1 | 115%
15 | O=S(=O)(CCN1CCOCC1)Nc1cc(-c2ccc3ncnc(Nc4ccc(F)c(Cl)c4)c3c2)cnc1Cl | -20.7% (active)
16 | CCOC(=O)c1noc2c1CCc1c-2cn(Cc2ccc(OC)cc2)c1-c1cc(OC)c(OC)c(OC)c1 | 14%
17 | O=C(O)c1ccc(-n2cc(/C=N/Nc3ccc(F)cc3)c(-c3cccc(C(F)(F)F)c3)n2)cc1 | 88.4%
18 | O=c1nc(N2CCOCC2)oc2c(-c3cccc4ccccc34)cccc12 | 46.9%
19 | Cc1cc(NC(=O)c2cccc(C(F)(F)F)c2)ccc1-n1ccc2c(NC(=O)c3ccccc3)nccc21 | 91.2%
20 | COc1ccc(-c2cc3ccc(N(C)C)cc3nc2N)c(F)c1 | 55%

Row | Compound | growth
21 | CCCCN(CCCC)c1ccc(C(=N)c2ccc(N(C)C)cc2)cc1 | -46.6% (active)
22 | O=C(NCCNc1nccc(-c2c(-c3cccc(O)c3)nc3sccn23)n1)Nc1cc(C(F)(F)F)cc(C(F)(F)F)c1 | 66.1%
23 | COc1ccc(Cn2cc(COc3ccc4c5ccnc(C)c5n(CCCc5ccccc5)c4c3)nn2)cc1 | 51%
24 | S=c1ssnc1-c1ccccn1 | 36.6%
25 | COC(=O)c1ccc2c(c1)Oc1ccc(Cl)cc1-c1cc(C)nn1-2 | 63.3%
26 | CC(=O)CC/C=C(\C)[C@H](O)[C@H](C)C(=O)O[C@H]1C[C@H](C)C=C2C=C[C@@]3(C)O[C@@H](O)CC(=O)[C@]3(C)[C@H]21 | -85.3% (active)
27 | Cc1nssc1=S | 92.3%
28 | COc1cc(NC(C)CCCN2C(=O)c3ccccc3C2=O)c2ncccc2c1OC (stereo not given) | 84.8%
29 | CC[C@H]1[C@@H]2C=C[C@@H]3[C@H]4C/C=C\C(=O)NCCC[C@@H]5NC(=O)/C(=C(O)/C=C/[C@@H]4C[C@@H]3[C@H]2C[C@H]1C)C5=O | -85.6% (active)
30 | O=[N+]([O-])c1ccc(NS(=O)(=O)c2cc(Cl)ccc2Cl)c2ccccc12 | 60.6%
31 | Clc1ccc2c(NCCNc3nc(Cl)nc4ccccc34)ccnc2c1 | -93.1% (active)
32 | COc1ccc(-c2coc3c(CO)c(O)ccc3c2=O)cc1 | 115%
33 | CCOc1ccccc1C(=O)N1CCN(c2cc(Cl)cc(Cl)c2)CC1 | 34.3%
34 | CCOC(=O)C1CN(Cc2ccccc2)C(=O)C1=O (stereo not given) | 76.1%
35 | CCCCC(=O)Nc1nc2ccc(SCCC)cc2s1 | 33.2%
36 | O=C(CSc1nnc(-c2ccc(Cl)cc2)o1)Nc1ccc(C(=O)/C=C/c2ccccc2)cc1 | 90.4%
37 | COc1cc(/C=C/C(=O)c2c(C)[n+]([O-])c3ccccc3[n+]2[O-])ccc1O | 162%
38 | Cc1cn([C@]2(CF)O[C@H](CO)C2C)c(=O)[nH]c1=O (stereo not given in full) | 116%
39 | S=c1[nH]nc(Cn2c3ccccc3c3ccncc32)o1 | 102%
40 | CC(C)[C@@H]1NC(=O)[C@]2(C)CSC(=N2)c2ccnc(c2)CNC(=O)C[C@@H](/C=C/CCS)OC1=O | 25.8%
